High-throughput results (PubChem)
An excerpt weighted towards active compounds, which were near 4.1% of everything screened.
FAS-TE inh = inhibitors of human fatty acid synthase thioesterase domain | 360,000 compounds, 0.67% hits | P49327 | AID 602261 | recombinant FAS-TE, OMFH fluorogenic substrate, fluorescence endpoint | inhibition, % at 15 µM;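 active = compounds whose normalised, plate-corrected inhibition of enzyme fluorescence in the single-dose primary screen is 50% or more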;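 note: 0% = DMSO with enzyme and 100% = substrate without enzyme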
MIN6 prolif = inducers of beta-cell replication in MIN6 cells; MIN6 cells proliferation, ATPlite luminescence, 48 h; cells starved in 0.2% serum; 100% = growth in 10% serum; proliferation, % at 10 µM; 330,000 compounds, 0.29% hits; AID 2380;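 active = compounds whose signal lies at least 3.5 SD above the mean of all wells on their plate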;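 note: 0% = DMSO-treated cells in low-serum medium and 100% = 10% serum control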
GRIN3A LBD mod = NR3A (human) ligand-binding domain modulation; AID 1259313; NR3A LBD differential scanning fluorimetry, Tm shift; 0% = protein alone, 100% = glycine-bound protein; Tm shift relative to glycine control, % at 25 µM; 340,000 compounds, 2.5% hits;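 active = melting temperature shift of at least 10% of the positive control shift, at one fixed dose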
MPTP inh = blocks calcium-induced mitochondrial swelling | isolated mouse mitochondria, Ca2+ swelling absorbance, 30 min | inhibition, % at 10 µM | 360,000 compounds, 1.4% hits;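 active = inhibition of 50% or more, scaled per plate between neutral and stimulator controls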;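 note: 0% = DMSO wells given calcium and 100% = 1 mM EGTA wells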
pCIP destab = compounds decreasing mouse p/CIP protein stability. Q05BA5. F442A p/CIP-EGFP cells, EGFP fluorescence, 16 h. decrease of EGFP signal, % at 10 µM. 290,000 compounds, 0.01% hits. AID 1984;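 active = EGFP signal decrease of at least 30% at 10 µM or well 3 SD below plate mean, unless failing retest; inactive = the rest, including hits failing retest or dose response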
Target sequence (Q05BA5 1-1403): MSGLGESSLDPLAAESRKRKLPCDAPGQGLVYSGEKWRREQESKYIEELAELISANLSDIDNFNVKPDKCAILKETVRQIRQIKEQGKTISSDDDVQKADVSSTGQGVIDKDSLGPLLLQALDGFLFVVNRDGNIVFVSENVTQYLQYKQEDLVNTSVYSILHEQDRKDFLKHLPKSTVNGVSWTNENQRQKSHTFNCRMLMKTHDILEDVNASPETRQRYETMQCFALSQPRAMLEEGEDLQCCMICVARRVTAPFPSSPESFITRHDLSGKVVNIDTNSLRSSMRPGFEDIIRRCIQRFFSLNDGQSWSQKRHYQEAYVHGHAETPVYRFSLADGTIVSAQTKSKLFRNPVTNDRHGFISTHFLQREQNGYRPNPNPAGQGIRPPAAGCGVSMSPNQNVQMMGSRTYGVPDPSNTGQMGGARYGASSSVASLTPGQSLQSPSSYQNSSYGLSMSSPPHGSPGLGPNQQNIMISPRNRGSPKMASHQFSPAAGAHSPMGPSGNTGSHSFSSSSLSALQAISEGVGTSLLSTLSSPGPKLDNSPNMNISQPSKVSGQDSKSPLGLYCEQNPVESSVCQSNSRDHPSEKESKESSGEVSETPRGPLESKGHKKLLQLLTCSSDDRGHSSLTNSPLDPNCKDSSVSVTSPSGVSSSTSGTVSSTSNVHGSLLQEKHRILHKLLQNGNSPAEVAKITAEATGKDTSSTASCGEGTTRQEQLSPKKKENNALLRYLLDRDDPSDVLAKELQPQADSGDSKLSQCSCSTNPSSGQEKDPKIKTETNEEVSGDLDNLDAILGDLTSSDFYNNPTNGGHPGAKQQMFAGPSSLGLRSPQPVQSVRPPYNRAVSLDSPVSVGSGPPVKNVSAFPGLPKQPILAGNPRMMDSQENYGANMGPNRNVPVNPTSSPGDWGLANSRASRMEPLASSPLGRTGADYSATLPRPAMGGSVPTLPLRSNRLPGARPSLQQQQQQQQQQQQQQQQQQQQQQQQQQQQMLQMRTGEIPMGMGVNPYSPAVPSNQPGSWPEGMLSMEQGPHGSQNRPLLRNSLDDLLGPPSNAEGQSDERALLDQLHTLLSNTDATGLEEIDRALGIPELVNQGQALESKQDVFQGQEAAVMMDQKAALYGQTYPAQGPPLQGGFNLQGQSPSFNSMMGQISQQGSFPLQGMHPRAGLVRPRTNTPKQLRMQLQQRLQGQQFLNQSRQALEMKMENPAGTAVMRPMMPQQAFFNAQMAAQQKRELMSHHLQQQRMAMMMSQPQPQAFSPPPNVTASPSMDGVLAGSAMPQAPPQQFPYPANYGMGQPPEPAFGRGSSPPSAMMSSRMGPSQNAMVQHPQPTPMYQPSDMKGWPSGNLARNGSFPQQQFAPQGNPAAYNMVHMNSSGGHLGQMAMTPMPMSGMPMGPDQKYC
Rh123 counter = mitochondrial membrane potential, counter-screen; shares compounds with MPTP inh; isolated mitochondria, Rhodamine 123 fluorescence; inhibition, % at 10 µM; 5,000 compounds, 78% hits; in the data active = inhibition above about 22%;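 note: 0% = DMSO vehicle and 100% = positive control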
MPTP abs DR = MPTP inhibition, dose response swelling confirmation | shares compounds with MPTP inh | isolated mitochondria swelling, absorbance | IC50, µM | 780 compounds, 58% hits | AID 651561; in the data active = IC50 below about 20 µM
MPTP counter DR = MPTP inhibitor counter-screen activity, dose response. shares compounds with MPTP inh. isolated mitochondria counterscreen, fluorescence read-out. IC50, µM. 780 compounds, 49% hits. AID 651564; in the data active = IC50 below about 80 µM
Numbers without * were called inactive; i = inactive; . = not tested or not shown.

SMILES	FAS-TE inh	MIN6 prolif	GRIN3A LBD mod	MPTP inh	pCIP destab	Rh123 counter	others
CCC(=O)NNC(=O)c1cc(COc2cc(Cl)cc(Cl)c2)on1	-6	1	0	0	-4	.
CCCCNCCOCCOc1ccc(C)cc1Br	-11	0	-7	61*	7	-11	MPTP abs DR=i;MPTP counter DR=>80
Cc1cc(C)cc(NC(=S)/N=C(\N)Nc2nc(C)c3ccccc3n2)c1	44	-5	-14	56*	-4	-9	MPTP abs DR=>100;MPTP counter DR=>80
CC(C)OC(=O)NCCOC(=O)Nc1cccc(Cl)c1	4	-5	1	100*	-4	93*
O=C(NCc1ccccc1)c1cc(C2CCCN(S(=O)(=O)c3ccccc3)C2)on1 (stereo not given)	17	.	.	-2	.	.
COCCNC(=O)/C(C#N)=C\c1ccc(CNC(=O)C(=O)Nc2ccc(C)c(C)c2)o1	-6	0	-6	1	-7	.
O=C1C=C(O)c2cccc(O)c2C1=O	1	-5	-2	7	-4	.
O=C(COC(=O)C1CCC1)NCc1ccccc1	-8	10	-1	-2	.	.
CO/N=C/C(C#N)c1ncc(C(F)(F)F)cc1Cl (stereo not given)	-20	-3	-6	99*	-11	92*
O=C(Nc1ccc2c(c1)OCO2)NC1(C(F)(F)F)Oc2ccccc2O1	-1	-5	1	55*	4	60*
COC(=O)[C@@]12C[C@@H](CC(=O)N3CCCCC3)C(=O)N(Cc3ccco3)C1=CCC(C)(C)C2	.	.	.	0	.	.
Cc1ccc(CNC(=O)c2ccc(N3CCC4(CC3)CC(c3cccc(Br)c3)=NO4)c(NC(=O)c3ccco3)c2)cc1	31	-6	0	1	.	.
NC1=NC[C@H](Cc2ccc(O)cc2)N1CCC12CC3CC(CC(C3)C1)C2	-19	-7	-2	50*	-10	1
O=S1(=O)N[C@@H](Cc2ccccc2)COc2ccc(Cl)cc21	5	.	.	0	.	.
c1ccc(CNc2nc(N3CCN(Cc4ccccc4)CC3)nc3ccccc23)cc1	36	-4	0	53*	1	81*
O=C(COC(=O)c1ccccc1)Nc1cccc(S(=O)(=O)N2CCCCC2)c1	8	-5	-6	-2	.	.
CCn1c(C)nc([N+](=O)[O-])c1Sc1ccc(F)cc1	-2	0	-1	77*	0	-1	MPTP abs DR=>100;MPTP counter DR=>80
O=C(CNCC1CCCO1)Nc1ccc([N+](=O)[O-])cc1C(=O)Nc1ccccc1F (stereo not given)	18	-1	1	3	6	.
O=C(Nc1nnc(S(=O)(=O)N2CCCCC2)s1)c1ccc(Cl)cc1	3	-6	1	27	-8	.
CCN1CCN(c2ccc(NC(=O)c3cccc(OCc4ccccc4)c3)cc2)CC1	0	-6	-1	-4	-26	.
Cn1nc(C(F)(F)F)c(-c2cccc(C(F)(F)F)c2)c1NC(=O)Nc1ccc(F)cc1	12	-6	3	79*	-5	82*
COc1ccc(CNC(=S)Nc2ccc(F)c(Cl)c2)cc1	23	-5	1	96*	-2	97*
CCOc1ccc(CCNC(=O)c2[nH]c(C)c(C(C)=O)c2CC)cc1OCC	-3	0	0	3	0	.
O=C(/C=C/c1ccc(Br)cc1)NC(=O)c1ccccc1O	-2	-5	3	102*	-8	88*
COc1cccc(C(C)NC(=O)Nc2cccc(C(F)(F)F)c2)c1 (stereo not given)	34	-5	0	96*	-6	102*
SMILES	FAS-TE inh	MIN6 prolif	GRIN3A LBD mod	MPTP inh	pCIP destab	Rh123 counter	others
CC(=O)OCC1OC(n2c(S)c(C#N)c(-c3ccccc3)c(C#N)c2=O)C(OC(C)=O)C(OC(C)=O)C1OC(C)=O (stereo not given)	8	.	-1	-2	.	.
Oc1ccccc1C=NNC(=S)NN=Cc1ccccc1O	49	.	27*	90*	.	67*
COc1ccc(/C=C(\NC(=O)c2ccco2)C(=O)NCc2ccco2)cc1	-4	0	1	1	-6	.
Nc1cc(S(=O)(=O)c2ccc(N3CCCCC3)c(N)c2)ccc1N1CCCCC1	28	.	.	94*	.	105*
Cc1ccc(NC(=O)Nc2ccc(F)cc2)cc1Cl	3	-2	28*	95*	-7	90*
C#CCNC(=O)C[C@@H]1C[C@@]2(C(=O)OCC)CCCC=C2N(Cc2ccccc2)C1=O	.	.	.	-1	.	.
CSc1nc(Oc2cccc(C(F)(F)F)c2)cc(C(F)(F)F)n1	16	-1	0	55*	-22	4	MPTP abs DR=11*;MPTP counter DR=>80
Cc1ccc(C23CC4CC(CC(NC(=O)N5CCN(C)CC5)(C4)C2)C3)cc1	-8	-4	-7	71*	-12	-12	MPTP abs DR=16*;MPTP counter DR=>80
C=C1C[C@@H]2C[C@@H]2CN(S(=O)(=O)c2ccc(C)cc2)[C@@H]1COCc1ccccc1	19	.	.	1	.	.
Cc1cc(SCC(=O)N/N=C/c2ccc(O)c(O)c2O)c(C)cc1Br	16	-5	25*	92*	0	57*
CNCCCOc1ccc(Cl)cc1C(C)(C)C	-6	-5	0	91*	-4	-12	MPTP abs DR=5.1*;MPTP counter DR=>80
O=C(c1cc(Cl)cc(Cl)c1)N1CCC(=O)N([C@H](COCc2ccccc2)Cc2ccccc2)CC1	14	.	.	0	.	.
COc1ccc(C(=O)N2CCCC(Nc3ccc(F)c(F)c3)C2)c(OC)n1 (stereo not given)	-2	-2	-1	2	3	.
O=C(Nc1ccccc1)Nc1cccc(Cl)c1	13	-3	29*	96*	16	87*
Cc1csc2c(N3CCN(C(=S)Nc4ccc(F)cc4F)CC3)ncnc12	0	-4	1	92*	-24	91*
COc1ccc(CC2(CO)CCN(CC3=Cc4cc(Cl)ccc4OC3)CC2)cc1	25	-6	-4	97*	-8	107*
O=C(C1CCCCC1)N1CCN(c2ccnc3cc(Cl)ccc23)CC1	6	-6	0	83*	-16	43*
Cc1ccc(CN(Cc2cc3cccc(C)c3[nH]c2=O)C(=S)NCCCN(C)C)cc1	1	-6	-1	65*	-8	-13	MPTP abs DR=12*;MPTP counter DR=>80
CC(=O)c1sc(-c2ccccc2Cl)nc1C	-3	2	1	-1	-9	.
CCN1CCc2c(sc(NC(=S)NC(=O)c3ccccc3)c2C#N)C1	-20	2	0	-1	-20	.
